Data on 93 molecules can be found in PubChem BioAssay AID1628 (Sanford-Burnham Center for Chemical Genomics, 2009).

Out of some 190,000 compounds screened, about 930 (0.49%) were called active.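 The calls were made as follows: active = z-score of insulin promoter reporter brightness in nuclei below -3 at 5 µM, with at least 500 cells counted; inconclusive = wells with under 500 cells, flagged as toxic or sparse; inactive = the rest.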 This is one part of the list. Measured potencies and affinities stand elsewhere.

A short description of this experiment: decrease of insulin promoter-GFP reporter – imaging, high-content screening, mouse beta cells (AID 1628). The note with it: MIN6 insulin promoter GFP reporter, at 5 µM, hits give low values.
Regarding `Cc1ccc2[nH]c3c(c2c1)CN(C(=O)CN1CCN(Cc2ccc4c(c2)OCO4)CC1)CC3`, the z-score was -3.96 (active).
Take `COc1ccc(C)cc1NC(=O)CC(NC(C)=O)c1ccccc1` (stereo not drawn): the z-score was 4.5 (inactive).
For `Cc1nn(C)c(C)c1S(=O)(=O)N(CC(=O)Nc1nccs1)c1ccc(C(C)C)cc1`, the z-score was 3.98 (inactive).
Consider `Cc1ccc(N2C(=O)c3cccc4c(N5CCN(C)CC5)ccc(c34)C2=O)c2cccnc12`, for which the z-score is 5.89 (inactive).
The same measure for `COc1ccc(CC(=S)N2CCOCC2)cc1`: -4.87 (active).
The same measure for `CN1C2CCC1/C(=C/c1cccn1C)C(=O)/C2=C\c1cccn1C`: 3.1 (inactive); for `COc1cccc(N2CCN(c3ncccn3)CC2)c1`: 3.1 (inactive).
The same measure for `O=C(Nc1ccc(C2CCCCC2)cc1)C1CCCN(c2ncccn2)C1` (stereo not drawn): 3.77 (inactive).
For `CCCNc1nc2c(c(=O)n(C)c(=O)n2C)n1CCc1ccccc1`, the z-score is -5.56 (active).
The figure for `COc1cc(Cl)c(C)cc1NC(=O)CN(C)Cc1cccc(OC)c1OC` is 3.4 (inactive); for `CCOC(=O)c1ccccc1NC(=O)c1ccc2c(=O)n3c(nc2c1)CCCCC3` it is -3.69 (active).
In the case of `Cc1c(C(=O)N2CCOCC2)[nH]c2c1C(=O)CC(c1ccccc1Cl)C2` (stereo not drawn), the z-score was -3.07 (active).
The same measure for `CC(Cc1c[nH]c2ccccc12)C(=O)O` (stereo not drawn): 0 (inactive); for `O=[N+]([O-])c1ccc(N(c2ccccc2)c2ccccc2)cc1`: 3.11 (inactive); for `CC1(C)CC(N2CCCC2)=CC(=[N+]2CCCCCC2)C1`: -4.54 (active).
For `COc1ccccc1-n1c(N)cc(=O)nc1SCC(=O)Nc1cc(C)on1`, the z-score is 2.37 (inactive).
The same measure for `O=C(Nc1ccccc1)N1CCSc2ccccc21`: -3.05 (active); for `O=C(c1cccs1)c1no[n+]([O-])c1C(=O)c1cccs1`: 3.78 (inactive); for `Cc1[nH]c2ccccc2c1C(=O)CN1CCCCC1C` (stereo not drawn): -1.61 (inactive).
The same measure for `CCN1CCN(c2cc(C)c3cc(NC(=O)Cc4ccccc4OC)ccc3n2)CC1`: -4.89 (active); for `Cc1ccc(-c2nc(C#N)c(NCCN3CCCCC3)o2)cc1`: -3.25 (active).
As to `O=C1N/C(=N/Nc2ccccc2)S/C1=C\c1ccccc1`, the z-score was 3.19 (inactive).
Regarding `CCN1CC=C2C(C1)C(c1ccc(Cl)s1)C(C#N)=C(N)C2(C#N)C#N` (stereo not drawn), the z-score was 15.5 (inactive).
For `COC(=O)c1c(NC(=O)CN2CCN(Cc3ccc4c(c3)OCO4)CC2)sc(C)c1C`, the z-score was -5.05 (active).
For the molecule `CCNc1c2c3c(cccc3n(C)c1=O)C(=O)c1ccccc1-2`, the z-score was 15.6 (inactive).
The same measure for `Cc1cc(Nc2nn(C)c(N)c2C#N)ccc1F`: 6.01 (inactive); for `Cc1cc2nc3c(=O)n(Cc4ccccc4)c(=O)[nH]c3nc2cc1N`: 12.1 (inactive).
For `O=C(CSc1nnc(SCc2ccc(Cl)cc2)s1)N1CCOCC1`, the z-score is -0.99 (inactive).
The same measure for `CCN(CC)c1ccc(/C=C(/C#N)C(=O)NC(C)C)o1`: 6.43 (inactive).
The figure for `O=C1/C(=N\S(=O)(=O)c2cccs2)C([n+]2cccc(Cc3ccccc3)c2)=C([O-])c2ccccc21` is 6.82 (inactive); for `CCc1ccc2nc3sc(C(=O)N4CCc5ccccc54)c(N)c3cc2c1` it is 4.93 (inactive).
Take `O=C(CN1CCN(C(=O)c2ccco2)CC1)Nc1ccccc1-c1ccccc1`: the z-score was -4.53 (active).
The figure for `N#C/C(=C/c1ccc(-c2cc(C(=O)O)cc(C(=O)O)c2)o1)c1nc2ccccc2s1` is 3.02 (inactive); for `CCC(C)(C)n1nnnc1C(c1ccccc1)N1CCN(C2CCCC2)CC1` (stereo not drawn) it is -4.27 (active).
The same measure for `COc1ccc2c(OC)c3ccoc3nc2c1OC`: -0.53 (inactive); for `CCOC(=O)C1=C(C)NC(=O)NC1c1ccc(N2CCC(c3ccccc3)=N2)cc1` (stereo not drawn): 4.29 (inactive).
The figure for `Clc1ccc(C[n+]2cc(-c3ccccc3)n3c2CCCCC3)c(Cl)c1` is -5.27 (active).
On to `Cn1c(N)cc(=O)n(Cc2ccccc2)c1=O`, for which the z-score is -5.18 (active).
In the case of `CN1CC=C2C(C#N)=C(N)C(C#N)(C#N)[C@H](c3cccs3)[C@H]2C1`, the z-score is 10.3 (inactive).
The same measure for `CCN(c1ccccc1)S(=O)(=O)c1ccc(C(=O)Nc2nnc(C3CC3)o2)cc1`: -3.06 (active); for `COc1ccc(N=C2NC(=O)S/C2=C\c2ccc(N(C)C)cc2)cc1`: 3.4 (inactive).
The same measure for `CCc1ccc(NC(=S)Nc2ccc3cn[nH]c3c2)cc1`: -5.26 (active).
The figure for `Cc1cc(C)nc(SCSc2nc(C)cc(C)n2)n1` is 4.55 (inactive).
Take `COc1ccc(NC(=O)C/C(C)=N/NC(=O)C(=O)Nc2cccc(Cl)c2C)c(OC)c1`: the z-score was 0.92 (inactive).
For `CC(C)(C)S(=O)(=O)c1ccccc1C(=O)O`, the z-score was -1.55 (inactive).
The figure for `COC(=O)c1ccc(N2C(=O)CC(Sc3n[nH]c(C)n3)C2=O)cc1` (stereo not drawn) is 1.02 (inactive); for `CCCCOc1ccc(-c2cc(C(F)(F)F)c(C#N)c(SCC(=O)O)n2)cc1` it is 4.82 (inactive).
The same measure for `COc1ccc(CCNC(=O)c2cnc3scc(C)n3c2=O)cc1OC`: 0.78 (inactive).
The figure for `Nc1cc(S(=O)(=O)Nc2ccccc2Cl)ccc1N1CCOCC1` is 2.18 (inactive); for `COc1ccc2c(c1)C(C)=CC(C)(C)N2C(=O)CNCc1ccc2c(c1)OCO2` it is -4.43 (active).
On to `Cc1cccc(N2CCCn3c2nc2c3c(=O)n(CCN3CCOCC3)c(=O)n2C)c1`, for which the z-score is -3.6 (active).
The figure for `O=C(CSc1nc2ccc(Cl)cc2o1)NCc1ccc2c(c1)OCO2` is 3.95 (inactive); for `S=C(N/N=C/c1cccs1)NC1CC2CCC1C2` (stereo not drawn) it is -3.1 (active); for `CC(=O)c1sc2nc(-c3cccs3)cc(C(F)(F)F)c2c1N` it is 14.9 (inactive).
In the case of `CCn1cc(C(=O)O)c(=O)c2cnc(N3CCN(C(=S)Nc4ccc(F)cc4)CC3)nc21`, the z-score is -3.18 (active).
The same measure for `COc1ccc(Cl)cc1NC(=O)C1(c2cccs2)CCOCC1`: 3.78 (inactive); for `Cc1ccc2[nH]c(-c3ccccc3)c(CN(C)C)c(=O)c2c1`: 4.17 (inactive).
Consider `CC(C)(C)NC(=O)c1nn(Cc2ccccc2)c(=O)c2ccccc12`, for which the z-score is 1.76 (inactive).
As to `Cn1cnc2c(NCc3ccco3)ncnc21`, the z-score is -0.11 (inactive).
With `C=CCNC(=O)C1CC2Cn3c(nc4cc5ccccc5cc43)C2N1C` (stereo not drawn), the z-score was 4.44 (inactive).
The figure for `c1csc(-c2ccnc3ncnn23)c1` is -4.89 (active); for `COc1cc2c3nnc(-c4ccc(F)cc4)c-3cn(Cc3ccccc3)c2cc1OC` it is 3.81 (inactive); for `N#C/C(=C/c1ccc(N2CCOCC2)o1)C(=O)Nc1ccccc1` it is 4.15 (inactive).
In the case of `CCCS(=O)(=O)N1CCN(Cc2ccccc2C(F)(F)F)CC1`, the z-score is -0.28 (inactive).
The same measure for `COc1ccc(N(CC(=O)Nc2cc(OC)ccc2OC)S(C)(=O)=O)cc1`: 0.8 (inactive).
On to `Cc1ccc(S(=O)(=O)c2nc(-c3cccs3)oc2NCCCN(C)C)cc1`, for which the z-score is -5.47 (active).
For `CCNC(=S)N/N=C/c1ccc(-c2ccccc2)o1`, the z-score is -3.35 (active).
The figure for `CC(C)(C)c1ccc(Cn2c(=N)n(CC(O)c3ccco3)c3ccccc32)cc1` (stereo not drawn) is -5.45 (active); for `CSc1c(C#N)c(N)nc2sc(C(=O)c3ccc(Cl)c(Cl)c3)c(N)c12` it is 5.56 (inactive).
As to `CCS(=O)(=O)c1ccc2oc(SCC(=O)NC3CCCC(C)C3C)nc2c1` (stereo not drawn), the z-score is 4.28 (inactive).
Regarding `Nc1ccc2c(c1)Cc1cc([N+](=O)[O-])ccc1-2`, the z-score was 7.76 (inactive).
The same measure for `Cc1ccccc1N=Nc1c(C)[nH]n(C(N)=S)c1=O`: -9.54 (active); for `CCOC(=O)CSc1nc2ccc(Nc3nc(N4CCOCC4)nc(N4CCOCC4)n3)cc2s1`: -0.17 (inactive).
Consider `COc1cccc(-n2nc(C#N)c(Cl)cc2=O)c1`, for which the z-score was -3.8 (active).
For `Oc1c(C(c2ccccn2)N2CCCCC2)cc(Cl)c2cccnc12` (stereo not drawn), the z-score was -5.13 (active).
The figure for `COc1ccc(C2CC(=O)N(CCCN(C)CCc3ccc(OC)c(OC)c3)C2)cc1` (stereo not drawn) is 1.63 (inactive); for `N#Cc1c(C(F)(F)F)cc(-c2ccccc2)nc1SCc1nc(N)nc(N2CCOCC2)n1` it is 15.4 (inactive); for `O=C(CSc1nc2[nH]ncc2c(=O)n1-c1ccccc1)NCCc1ccccc1` it is 2.5 (inactive).
The same measure for `Cc1ccc(C2CC(=O)NC(SCc3ccccc3)=C2C#N)o1` (stereo not drawn): 3.43 (inactive); for `Nc1c(C(=O)N/N=C/c2cccnc2)oc2nc(-c3ccccc3)cc(-c3ccco3)c12`: 4.08 (inactive); for `CCOc1ccc(CNC(=O)CCn2c(=O)oc3ccccc32)cc1`: 3.4 (inactive).
Consider `Cc1ccc2[nH]c3c(N4CCCCCC4)ncnc3c2c1`, for which the z-score is -3.59 (active).
The same measure for `O=S(=O)([O-])CCC[n+]1c(/C=C\Nc2ccccc2)oc2ccc(-c3ccccc3)cc21`: 3.19 (inactive).
`Cc1cccc(NC(=O)Nc2ccc(C#N)cc2)n1`: the z-score was 3.41 (inactive).
For the molecule `COc1ccccc1NC(=O)c1ccc(-c2ccccc2[N+](=O)[O-])o1`, the z-score was 1.05 (inactive).
Take `O=Nc1c(O)n(Cc2ccc(Cl)cc2)c2ccccc12`: the z-score was 3.05 (inactive).
For the molecule `C=CCc1ccccc1OCC(O)CN1CCN(CCN2C(=O)c3cccc4cccc(c34)C2=O)CC1` (stereo not drawn), the z-score was -5.75 (active).
For the molecule `CCc1cc2c(=O)n(Cc3ccco3)c(SCC(=O)N3CCCc4ccccc43)nc2s1`, the z-score is -3.14 (active).
Consider `CN(C)CCCN(C(=O)COc1ccc(Cl)cc1)c1nc2ccc(F)cc2s1`, for which the z-score was 1.61 (inactive).
`CCOc1ccc2c(c1)C(C)=CC(C)(C)N2S(=O)(=O)c1ccc(C)cc1`: the z-score is -3.31 (active).
For the molecule `CCOC(=O)C1=C(C)NC(=O)CC1c1cc2c(cc1[N+](=O)[O-])OCO2` (stereo not drawn), the z-score is 3.01 (inactive).
The same measure for `COC(=O)c1cn(NC(=O)/C=C/c2cc(OC)ccc2OC)c(=O)c2ccccc12`: -3.15 (active).
The figure for `CNC(=O)c1ccc(-c2sc3nc(N4CCOCC4)c4c(c3c2N)CCCC4)o1` is -3.66 (active).
